# CHO-K1 Ca antag: M1 antagonist counterscreen hit in parental CHO-K1 cells; inhibition, % at 3 µM; AID 602250; 0.6% of 360,000 active; ATP-induced calcium, Fluo-8 fluorescence;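 active = inhibition above a per-plate cutoff, the plate's mean sample inhibition plus 3 SD, cut at about 24% in these data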;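 also: 0% = DMSO plus EC80 ATP and 100% = DMSO alone without ATP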
# M1 ag: human M1 muscarinic receptor agonism. P11229. 0.33% of 360,000 active. CHO-K1 hM1, Fluo-8 calcium fluorescence, agonist mode; 0% DMSO, 100% acetylcholine EC100. AID 588814. activation, % at 3 µM;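 active = activation above the run's mean compound activation plus 3 SD, cut at about 16% in these data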;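 also: peak over basal fluorescence ratio within a 140 s kinetic read after compound addition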
# Target sequence (P11229 whole entry, looked up): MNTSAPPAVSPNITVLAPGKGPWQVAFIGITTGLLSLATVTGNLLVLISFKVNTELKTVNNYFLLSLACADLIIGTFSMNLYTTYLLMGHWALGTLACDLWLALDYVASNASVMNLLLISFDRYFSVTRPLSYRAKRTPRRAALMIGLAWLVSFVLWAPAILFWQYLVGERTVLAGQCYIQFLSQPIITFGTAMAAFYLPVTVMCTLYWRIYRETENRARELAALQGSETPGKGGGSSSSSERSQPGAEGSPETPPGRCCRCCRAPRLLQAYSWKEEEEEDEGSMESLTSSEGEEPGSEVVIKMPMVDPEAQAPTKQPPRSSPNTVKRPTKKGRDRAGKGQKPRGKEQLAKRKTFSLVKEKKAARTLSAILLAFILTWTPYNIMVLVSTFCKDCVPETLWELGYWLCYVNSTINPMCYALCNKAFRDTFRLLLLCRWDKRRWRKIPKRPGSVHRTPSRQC
# M1 ag parental: counter-screen for M1 agonists: effect in parental CHO-K1 cells; 0.48% of 360,000 active; AID 602248; activation, % at 3 µM; Fluo-8 calcium fluorescence; scaled to maximal ATP response, vehicle zero; in the data active = activation above about 15%;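 also: untransfected CHO-K1 host cells lacking M1 receptor as counterscreen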
# M1 antag: antagonists of human M1 muscarinic receptor | AID 588852 | inhibition, % at 3 µM | 1.3% of 360,000 active | CHO-K1 hM1, Fluo-8 calcium fluorescence, ACh EC80 antagonist | P11229;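 active = percent inhibition above its own plate's cutoff, namely the mean of that plate's compound wells plus 3 SD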;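 also: peak over basal fluorescence ratio during 140 s after agonist addition; 0% = ACh EC80 plus DMSO and 100% = DMSO alone without agonist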
# CHO-K1 Ca PAM: M1 PAM counterscreen hit in parental CHO-K1 cells. ATP EC20, Fluo-8 calcium fluorescence; 0% at ATP EC20, 100% at ATP max. activation, % at 3 µM. 0.02% of 360,000 active. AID 602247;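 active = activation above the run cutoff, the mean activation of all test compounds plus 3 SD, cut at about 40% in these data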;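 also: peak over basal fluorescence ratio in a 140 s read after ATP addition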
# CHRM1 PAM: human CHRM1 positive allosteric modulation. P11229. CHO-K1 hM1, Fluo-8 calcium fluorescence, ACh EC20; 0% = ACh EC20, 100% = maximal ACh. activation, % at 3 µM. 0.088% of 360,000 active. AID 588819; in the data active = activation above about 19%, passing the limit was not always enough
# An asterisk follows results filed as active; . = no result shown; ! = a repeat was not active. An excerpt weighted towards active compounds, which were near 2.3% of everything screened.
SMILES,CHO-K1 Ca antag,M1 ag,M1 ag parental,M1 antag,CHO-K1 Ca PAM,CHRM1 PAM
c1ccc(OCc2ccc(CCCN3CCOCC3)cc2)cc1,8,-5,2,37*,-7,-22
Cc1ncc(CN2CCCC(C(=O)Nc3ccc(-c4cscn4)cc3)C2)cn1 (stereo not drawn),2,1,0,-13,2,10
CC1(c2ccccc2)NC(=O)N(CC(=O)Nc2ccccc2N2CCCCC2)C1=O (stereo not drawn),-11,22*,6,-3,17,6
COc1ccc(C(c2c(C)[nH]n(-c3ccccc3)c2=O)c2c(C)[nH]n(-c3ccccc3)c2=O)cc1OC,0,0,15*,14,28,-3
CCCc1nc2c3ccccc3ccn2c1Cc1cccc(F)c1,-20,-6,1,56*,15,-26
Cc1cnc(NC(=O)c2cccc(S(=O)(=O)N3CC(C)OC(C)C3)c2)s1 (stereo not drawn),-9,-1,2,0,15,8
CCN1CCN(CCNC(=O)c2ccc3nc(-c4cccc(C)c4)c(-c4cccc(C)c4)nc3c2)CC1,-12,-5,2,83*,10,-25
Cc1ccc(NS(=O)(=O)c2cccc(C(=O)Nc3cccnc3)c2)c(C)c1,-5,5,4,-6,1,-6
CC(C)Oc1ccc(S(=O)(=O)N2CCOCC2)cc1NC(=O)c1ccc(Cl)c(S(=O)(=O)N2CCOCC2)c1,5,-3,1,-8,6,6
Cc1ccc2ccccc2c1C(O)c1ncc(-c2ccc(F)cc2)[nH]1 (stereo not drawn),2,2,4,2,2,2
CC1CCN(CCCNC(=O)C2CCC(CNS(=O)(=O)c3cccc4nsnc34)CC2)CC1 (stereo not drawn),-2,-6,1,65*,-3,-23
CCN(CC)S(=O)(=O)c1cccc(C(=O)NCC(c2ccccc2)N(C)C)c1 (stereo not drawn),-8,-15,0,55*,-8,-36
COc1ccc(C(CNC(=O)c2[nH]c(C)c(C(C)=O)c2C)N2CCOCC2)cc1 (stereo not drawn),-10,-2,1,-12,8,7
Cc1ccc(OC(=O)c2ccc(Br)o2)cc1,-10,30*,27*,4,12,-1
C[C@H]1CN([C@@H](C)CO)C(=O)CCCn2cc(nn2)CO[C@@H]1CN(C)C(=O)Nc1ccc2c(c1)OCO2,-7,-1,0,-18,17,5
Cc1ccc(NC(=O)COC(=O)c2nn(C)c(=O)c3ccccc23)cc1F,-8,0,1,-3,4,2
Cc1cccc2c1N(CCCOc1ccccc1)C(=O)C2=O,3,20*,0,-12,6,13
COc1ccc(-c2oc(NC(=O)CSc3ncn[nH]3)c(C#N)c2-c2ccc(OC)cc2)cc1,0,-2,0,-8,9,3
COc1ccc(CC(=O)NC(=S)Nc2cccc(C)c2)cc1,-12,26*,13,4,16,1
COc1cc(/C=C/C(=O)OC(C)C(=O)Nc2c(C)n(C)n(-c3ccccc3)c2=O)ccc1O (stereo not drawn),5,-2,0,-7,-5,6
CC(C)C(=O)Nc1ccc(Br)cc1Cl,56*,-11,-2,-3,-13,1
COc1cc(C#N)c(N=C(SCC#N)N2CCOCC2)cc1OC,-5,0,0,14,19,1
CCCC1C(=O)Nc2ccccc2N1C(=O)c1ccc(C(C)(C)C)cc1 (stereo not drawn),-19,-6,-1,-2,11,-2
CCCCn1c(N)c(N(CCOC)C(=O)c2cc(=O)[nH]c3ccccc23)c(=O)[nH]c1=O,-14,-5,1,-8,0,2
CCOC(=O)C1CCN(C(=O)CCNS(=O)(=O)c2ccc3c(c2)CCN3C(=O)CC)CC1,58*,-2,0,1,-17,1
SMILES,CHO-K1 Ca antag,M1 ag,M1 ag parental,M1 antag,CHO-K1 Ca PAM,CHRM1 PAM
COC(=O)Cn1c(=NC(=O)C(C)C)sc2c(C)cc(C)cc21,30*,-2,1,19,-6,-9
CCOc1ccc(NC(=O)CN2CCN(C3c4ccccc4-c4ccccc43)CC2)cc1,-4,-4,0,1,2,0
CC(C)(C)c1cc(CCC(=O)N2CCC2)cc(C(C)(C)C)c1O,-14,-4,0,-11,5,8
Cc1ncc([N+](=O)[O-])n1CC(=O)N/N=C/c1ccccc1F,-3,-9,0,1,2,0
O=c1[nH]c(=O)n2c(c1-c1ccccc1)OC(CBr)C2 (stereo not drawn),7,0,0,-12,-5,6
Cc1cc(C(=O)COC(=O)c2ccc(O)cc2O)c(C)n1-c1ccc(OC(F)F)cc1,29*,1,3,27,-24,-11
COc1ccnc(Oc2ccccc2)c1C(N)=O,27*,-2,0,-5,-13,6
Cc1ccc(C2(C)NC(=O)N(CC(=O)Nc3cccnc3Cl)C2=O)cc1 (stereo not drawn),-11,2,2,0,17,9
CCOC(=O)CCNC(=O)N1CCC(CCC(=O)NCc2ccc(F)cc2)CC1,-1,-4,0,-4,6,0
COc1ccc(C(CCNCc2ccc(OC)c(OC)c2)c2ccc(F)cc2)cc1 (stereo not drawn),8,0,18*,9,-1,-2
CC(=O)Nc1cnc(-c2ccc3c(c2)OCO3)cn1,-10,-2,0,-8,5,1
O=C(NCC1CCCO1)c1ccc2c(c1)N(Cc1ccccc1)C(=O)CS2 (stereo not drawn),-3,-5,1,45*,-7,-21
Cc1ccc2oc(NC(=O)N3CCOCC3)cc(=O)c2c1,31*,-1,0,-6,-4,10
Cc1cccc(CSC(Nc2ccc(F)cc2)=C(C#N)C#N)c1,28*,3,13,20,0,-13
COc1cc(C(=O)OCC(=O)N2CCOCC2)c([N+](=O)[O-])cc1OC,-1,1,0,-2,0,8
CCC(C)Sc1cc(-c2nc3ccc(C)cn3c2NCc2ccccc2)ccc1OC (stereo not drawn),25*!,-6,3,63*,-17,-29
CC(C)N(Cc1ccccc1)C(=O)CN1C(=O)NC(Cc2ccccc2)(c2ccccc2)C1=O (stereo not drawn),-14,-3,1,-6,11,9
CCSc1nc2ccccc2c(=O)n1CCc1ccc(OC)c(OC)c1,8,-3,3,25*,-18,-10
CCC1Sc2ccc(S(=O)(=O)Nc3ccc(OC)c(OC)c3)cc2NC1=O (stereo not drawn),34*,5,12,23,-6,-12
COc1ccc(C)c2sc(N3CCCC3)nc12,-1,-5,0,2,-1,-3
CC(=O)c1ccc(NC(=O)Nc2ccc(Cl)cc2)cc1,19,1,17*,29,0,-18
CCCCCCn1cc(CN2CC(N(C)C)CS2(=O)=O)nn1 (stereo not drawn),-13,.,0,.,6,.
O=C(NC(Nc1nc2ccc([N+](=O)[O-])cc2s1)(C(F)(F)F)C(F)(F)F)c1ccccc1Cl,28*,4,13,19,4,-11
